# Measured values: PubChem BioAssay AID602452 (National Center for Advancing Translational Sciences (NCATS), 2012)
# Activity calls are given as the source filed them. How the calls were made is not given here.
# Assay: qHTS Assay for Inhibitors of Influenza NS1 Protein Function: SAR Using NS1 and pYES strains
# Conditions: yeast NS1-expressing strain growth, OD at 60 h; stronger effect = higher value
# Description: Influenza is a world-wide public health problem and emerging forms of the virus have the potential to cause a pandemic of equal or greater magnitude to the outbreaks recorded in 1918, 1957 or 1968. Vaccine development is proceeding and there also exist two classes of anti-influenza compounds. However these therapeutic modalities are neither fully effective nor widely enough available to fulfill global needs. In addition their potential usefulness against newly emergent strains is not known. Efforts are needed to develop novel agents against influenza virus, including broad-spectrum agents. Identification of small molecules that inhibit NS1 function either directly or by interfering with specific cellular pathways may be a key to increasing our defense against the virus.
# We have miniaturized and optimized a cell based assay in which NS1 from influenza A is expressed in the budding yeast S. cerevisiae. NS1 is a multi-functional protein that counters the host innate immune response and facilitates viral versus cellular gene expression. Expression of NS1 causes a pronounced slow growth phenotype in yeast due to its intrinsic molecular activities. Small molecules that suppress the slow growth phenotype can be identified by a straightforward growth recovery assay using optical density (OD) as the measurement. The same yeast strain not expressing NS1 was used as positive control in the yeast growth recovery assay.
# Hits resulting from the primary screen and other follow-up screens, were tested using the same yeast strain that was used in the primary assay (NS1) but as control, were compared to a strain that lacks NS1 (pYES).
# NIH Chemical Genomics Center [NCGC]
# NIH Molecular Libraries Probe Centers Network [MLPCN]
# Assay Submitter (PI): Daniel Engel, University of Virgina
# Strain 9526-6-2 (MATa his3Delta1 leu2Delta0 lys2Delta0 ura3Delta0 pdr1::KanMX4 pdr3::KanMX4) was a gift from Dan Burke. It was derived by tetrad dissection from two parent strains that had been modified by one step gene replacements. The pdr1::KanMX4 was constructed in BY4741 (MATa his3Delta1 leu2Delta0 met15Delta0 ura3Delta0) and the pdr3::KanMX4 was constructed in BY4742 (MATalpha his3Delta1 leu2Delta0 met15Delta0 ura3Delta0). PCR-mediated one-step gene replacements, matings and tetrad dissections were performed as described previously.[i] The strain 9526-6-2/pYES-NS1 was generated by transformation of 9526-6-2 with the plasmid pYES-NS1 and maintained on synthetic complete medium (SC) lacking uracil. For growth experiments and library screening, a single transformed colony was grown overnight, and the cell number was determined by using a Coulter counter (Beckman Coulter Corp.). The cells were diluted to 5 x 10^5 cells/mL in SC lacking uracil and containing raffinose and 2% galactose. A portion of this culture was added to preplated test compounds such that the final dimethyl sulfoxide (DMSO) concentration was 1%. Optical density readings at 600 nm (OD600) were taken using a Thermomax microplate reader (Molecular Devices).
row,Structure (SMILES),OD (growth)
1,COc1cc(-c2ccnc3c2c(C)nn3-c2cccc(C(F)(F)F)c2)ccc1O,0.366 (active)
2,Cc1nn(-c2ccc(Cl)cc2)c2nc(N)c(C#N)c(-c3ccc(O)c(O)c3)c12,0.384 (active)
3,COc1cc(-c2ccnc3c2c(C)nn3-c2ccc(C(F)(F)F)cc2)ccc1O,0.46 (active)
4,COc1cc(-c2c(C#N)c(N)nc3c2c(C)nn3-c2ccc(F)cc2)ccc1O,0.396 (active)
5,Cc1ccc(-n2nc(C)c3c(-c4ccc(O)c(O)c4)c(C#N)c(N)nc32)cc1C,0.515 (active)

# Same assay, conditions: yeast NS1-expressing strain growth, OD at 60 h; measured here: pYES control strain growth; stronger effect = higher value
row,Structure (SMILES),OD (growth)
1,COc1cc(-c2ccnc3c2c(C)nn3-c2cccc(C(F)(F)F)c2)ccc1O,0.551
2,Cc1nn(-c2ccc(Cl)cc2)c2nc(N)c(C#N)c(-c3ccc(O)c(O)c3)c12,0.572
3,COc1cc(-c2ccnc3c2c(C)nn3-c2ccc(C(F)(F)F)cc2)ccc1O,0.56
4,COc1cc(-c2c(C#N)c(N)nc3c2c(C)nn3-c2ccc(F)cc2)ccc1O,0.591
5,Cc1ccc(-n2nc(C)c3c(-c4ccc(O)c(O)c4)c(C#N)c(N)nc32)cc1C,0.536
